Assay results: PubChem BioAssay (EPA / NIEHS)
The source made the active and inactive calls. Rule for the calls: active = hit-call score of the fitted dose curve at least 0.9, where 1 is the maximum; inactive = score below 0.9.

Columns and labels:
[1] = molecular target: Transcription factor E2F1 (Homo sapiens) (UniProt Q01094); test: ATG_E2F_CIS: Attagene CIS-FACTORIAL HepG2 Assay for human E2F Transcription Factor 1 (AID 2282935); conditions: HepG2 Attagene cis-reporter, E2F reporter RNA transcripts; actives raise or lower the signal
Sequence of Transcription factor E2F1 (Homo sapiens) (Q01094 whole entry, looked up): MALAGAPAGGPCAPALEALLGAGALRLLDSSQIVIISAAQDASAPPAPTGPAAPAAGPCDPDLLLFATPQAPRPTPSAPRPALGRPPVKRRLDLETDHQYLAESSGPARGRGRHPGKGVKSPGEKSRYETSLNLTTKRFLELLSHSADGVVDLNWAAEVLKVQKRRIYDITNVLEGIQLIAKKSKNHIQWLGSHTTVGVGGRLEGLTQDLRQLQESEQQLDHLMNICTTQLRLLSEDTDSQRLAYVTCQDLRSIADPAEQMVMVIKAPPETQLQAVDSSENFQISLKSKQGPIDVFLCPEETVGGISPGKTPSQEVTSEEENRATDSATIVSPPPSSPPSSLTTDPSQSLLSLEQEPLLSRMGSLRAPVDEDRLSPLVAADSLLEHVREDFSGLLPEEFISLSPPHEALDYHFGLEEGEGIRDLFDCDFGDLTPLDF
In short: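 First, HepG2 cells were transfected with reporter transcription units. Next, they were dosed for 24 h. Then RNA was isolated, converted to cDNA, PCR-amplified, FAM-labeled, HpaI-digested and analyzed by capillary electrophoresis.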

[2] = ATG_E_Box_CIS: Attagene CIS-FACTORIAL HepG2 Assay for human Enhancer Box (E-box) (AID 2282936); conditions: HepG2 E-box cis-reporter transcription, actives raise or lower the signal
In short: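 Endogenous transcription factor activity was sensed in human HepG2 liver cells through transfected cis-promoter reporter units. After 24 h of dosing, total RNA was reverse-transcribed and reporter cDNA resolved by capillary electrophoresis.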

[3] = ATG_M_61_CIS: Attagene CIS-FACTORIAL HepG2 Assay for M61 Transcription Factor (Internal Marker) (AID 2282937); conditions: HepG2 Attagene CIS-FACTORIAL M61 internal marker reporter; actives raise or lower the signal
In short: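 Endogenous transcription factor activity in HepG2 is read through transiently transfected cis-element reporter units. After 24 h dosing, RNA undergoes reverse transcription, PCR and primer extension with 6-FAM before capillary electrophoresis; DMSO-referenced bidirectional fit.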

[4] = ATG_EGR_CIS: Attagene CIS-FACTORIAL HepG2 Assay for human Early Growth Response 1 (EGR1) (AID 2282938); conditions: HepG2 Attagene CIS-FACTORIAL EGR reporter mRNA; actives raise or lower the signal
In short: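 Activity is taken as induction or loss of reporter mRNA versus DMSO, fitted bidirectionally. Transcripts from cis-regulated reporter units in transiently transfected HepG2 were measured after 24 h by RT-PCR with capillary electrophoresis.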

[5] = ATG_M_19_CIS: Attagene CIS-FACTORIAL HepG2 Assay for M19 Transcription Factor (Internal Marker) (AID 2282939); conditions: HepG2 Attagene CIS-FACTORIAL M19 internal marker reporter; actives raise or lower the signal
In short: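 Background-control endpoint from a multiplexed HepG2 reporter panel. Cells carrying cis-regulated reporter constructs are treated 24 h, then reporter transcripts are amplified, fluorescently labelled and sized by capillary electrophoresis. DMSO defines baseline.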

[6] = ATG_ERE_CIS: Attagene CIS-FACTORIAL HepG2 Assay for Estrogen Response Element (ERE) (AID 2282940); conditions: HepG2 ERE cis-reporter, Attagene RNA transcript; actives raise or lower the signal
In short: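 Cells used were human hepatoma HepG2, transfected with multiple reporter transcription units under cis-regulatory promoters. Reporter mRNA, read 24 h post-dosing via fluorescent RT-PCR products on capillary electrophoresis, was fitted bidirectionally relative to DMSO.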

[7] = molecular target: Hepatocyte nuclear factor 3-beta (Homo sapiens) (UniProt Q9Y261); test: ATG_FoxA2_CIS: Attagene CIS-FACTORIAL HepG2 Assay for human Forkhead box A2 (FOXA2) (AID 2282942); conditions: HepG2 cis-reporter transcription factor activity, 24 h; actives raise or lower the signal
Sequence of Hepatocyte nuclear factor 3-beta (Homo sapiens) (Q9Y261 whole entry, looked up): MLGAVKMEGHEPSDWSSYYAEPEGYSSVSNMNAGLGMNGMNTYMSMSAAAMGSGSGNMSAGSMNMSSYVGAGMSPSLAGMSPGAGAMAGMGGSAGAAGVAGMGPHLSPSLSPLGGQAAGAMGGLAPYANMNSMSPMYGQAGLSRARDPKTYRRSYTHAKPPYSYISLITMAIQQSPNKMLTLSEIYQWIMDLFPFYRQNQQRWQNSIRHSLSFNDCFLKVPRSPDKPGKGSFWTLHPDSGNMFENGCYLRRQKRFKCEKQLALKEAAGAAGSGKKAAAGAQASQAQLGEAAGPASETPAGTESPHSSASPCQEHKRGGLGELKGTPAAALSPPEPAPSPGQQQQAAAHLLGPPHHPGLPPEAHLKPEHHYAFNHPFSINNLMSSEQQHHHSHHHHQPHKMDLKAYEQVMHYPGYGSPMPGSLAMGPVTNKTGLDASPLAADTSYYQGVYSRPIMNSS
In short: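 Reporter transcript induction is measured by fluorescence after capillary electrophoresis of RT-PCR products from HepG2 cells exposed 24 h. Cis-regulated reporter units report endogenous factor activity; curves fitted both directions against DMSO.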

[8] = ATG_FoxO_CIS: Attagene CIS-FACTORIAL HepG2 Assay for human Forkhead box O (FoxO) (AID 2282943); conditions: HepG2 Attagene cis-reporter, FoxO element, mRNA; actives raise or lower the signal
In short: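 24 h chemical exposure, HepG2 with transient cis-MRTU transfection. RNA extraction, oligo(dT) RT, reporter-specific PCR, primer-extension labelling, HpaI digestion, CE fragment analysis; bidirectional fit, DMSO baseline.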

[9] = ATG_GATA_CIS: Attagene CIS-FACTORIAL HepG2 Assay for human GATA Binding Protein (AID 2282944); conditions: HepG2 GATA cis-element reporter, Attagene multiplex mRNA; actives raise or lower the signal
In short: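 Endogenous transcription factor activity was captured through cis-promoter-driven reporters in transfected HepG2 cells. After 24 h exposure, reporter transcripts were quantified by RT-PCR with fluorescent capillary electrophoresis, and responses fitted both directions against DMSO.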

[10] = ATG_GLI_CIS: Attagene CIS-FACTORIAL HepG2 Assay for human Zinc Finger Protein GLI1 (AID 2282945); conditions: HepG2, Attagene cis-factorial reporter mRNA, GLI element; actives raise or lower the signal
In short: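 HepG2 cells transiently transfected with cis-promoter multiplexed reporter units report endogenous transcription factor activity. After 24 h chemical exposure, reporter mRNA was quantified by RT-PCR, 6-FAM labelling, HpaI digestion and capillary electrophoresis, with bidirectional fitting against DMSO.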

[11] = molecular target: Bile acid receptor (Homo sapiens) (UniProt Q96RI1); test: ATG_IR1_CIS: Attagene CIS-FACTORIAL HepG2 Assay for human Nuclear Receptor Subfamily 1 Group H Member 4 (NR1H4), IR1 submotif (AID 2282946); conditions: IR1 reporter transcription, actives raise or lower the signal
Sequence of Bile acid receptor (Homo sapiens) (Q96RI1 whole entry, looked up): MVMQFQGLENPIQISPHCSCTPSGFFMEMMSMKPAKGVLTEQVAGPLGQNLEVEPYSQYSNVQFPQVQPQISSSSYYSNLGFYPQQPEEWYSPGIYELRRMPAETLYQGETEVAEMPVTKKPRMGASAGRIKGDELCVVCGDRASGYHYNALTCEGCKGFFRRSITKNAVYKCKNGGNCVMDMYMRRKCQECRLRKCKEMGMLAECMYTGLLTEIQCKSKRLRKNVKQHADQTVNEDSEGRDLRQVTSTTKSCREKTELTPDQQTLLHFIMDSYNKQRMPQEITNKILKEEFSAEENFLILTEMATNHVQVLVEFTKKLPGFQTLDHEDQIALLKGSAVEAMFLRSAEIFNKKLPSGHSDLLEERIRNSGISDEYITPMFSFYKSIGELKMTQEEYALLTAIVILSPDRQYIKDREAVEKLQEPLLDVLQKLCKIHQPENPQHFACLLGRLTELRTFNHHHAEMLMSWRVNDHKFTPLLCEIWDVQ
In short: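 Readout: reporter transcript levels by RT-PCR with fluorescent capillary electrophoresis, from HepG2 cells transiently transfected with multiplexed cis-regulated reporters and dosed 24 h. Gain- or loss-of-signal fitted versus DMSO negative control.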

[12] = ATG_GRE_CIS: Attagene CIS-FACTORIAL HepG2 Assay for human Glucocorticoid Response Elements (GRE) (AID 2282947); conditions: HepG2 GRE cis-reporter, Attagene multiplex mRNA; actives raise or lower the signal
In short: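 Cells (HepG2) bearing transfected cis-promoter reporter transcription units were treated with chemical for 24 hours. Reporter mRNA was measured via RT-PCR with capillary electrophoresis, and activity was fitted in both directions relative to DMSO.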

[13] = ATG_ISRE_CIS: Attagene CIS-FACTORIAL HepG2 Assay for human Interferon Regulatory Factor 1 (IRF1) binding to an Interferon-Stimulated Response Element (ISRE) (AID 2282948); conditions: HepG2 ISRE cis-reporter (Attagene), mRNA transcription readout; actives raise or lower the signal
In short: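 Multiplexed mRNA reporter readout in human liver HepG2 cells: cis-element-driven reporters transfected, compound added for 24 h, transcripts amplified, fluorescently labelled and sized by capillary electrophoresis; curve fitting bidirectional against DMSO.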

[14] = ATG_M_32_CIS: Attagene CIS-FACTORIAL HepG2 Assay for M32 Transcription Factor (Internal Marker) (AID 2282949); conditions: HepG2 Attagene cis-factorial M32 reporter, mRNA; actives raise or lower the signal;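 note: background control marker of the multiplexed CIS panel rather than a real target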
In short: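 HepG2 transfectants (cis-regulated reporter transcription units) dosed 24 h. Reporter mRNA by RT-PCR plus CE, analysed as gain or loss relative to DMSO.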

[15] = ATG_M_06_CIS: Attagene CIS-FACTORIAL HepG2 Assay for M06 Transcription Factor (Internal Marker) (AID 2282950); conditions: HepG2 Attagene CIS-FACTORIAL M06 internal marker reporter; actives raise or lower the signal
In short: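 Steps: transfect HepG2 with multiplexed cis-element reporter constructs; dose chemical 24 h; extract RNA with DNase treatment; reverse-transcribe, PCR-amplify, 6-FAM label, HpaI digest; separate fragments by capillary electrophoresis. Activity fitted both directions versus DMSO.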

[16] = molecular target: Hypoxia-inducible factor 1-alpha (Homo sapiens) (UniProt Q16665); test: ATG_HIF1a_CIS: Attagene CIS-FACTORIAL HepG2 Assay for human Hypoxia Inducible Factor 1 (HIF1A) (AID 2282951); conditions: HepG2 Attagene cis-factorial HIF1a reporter transcription; actives raise or lower the signal
Sequence of Hypoxia-inducible factor 1-alpha (Homo sapiens) (Q16665 whole entry, looked up): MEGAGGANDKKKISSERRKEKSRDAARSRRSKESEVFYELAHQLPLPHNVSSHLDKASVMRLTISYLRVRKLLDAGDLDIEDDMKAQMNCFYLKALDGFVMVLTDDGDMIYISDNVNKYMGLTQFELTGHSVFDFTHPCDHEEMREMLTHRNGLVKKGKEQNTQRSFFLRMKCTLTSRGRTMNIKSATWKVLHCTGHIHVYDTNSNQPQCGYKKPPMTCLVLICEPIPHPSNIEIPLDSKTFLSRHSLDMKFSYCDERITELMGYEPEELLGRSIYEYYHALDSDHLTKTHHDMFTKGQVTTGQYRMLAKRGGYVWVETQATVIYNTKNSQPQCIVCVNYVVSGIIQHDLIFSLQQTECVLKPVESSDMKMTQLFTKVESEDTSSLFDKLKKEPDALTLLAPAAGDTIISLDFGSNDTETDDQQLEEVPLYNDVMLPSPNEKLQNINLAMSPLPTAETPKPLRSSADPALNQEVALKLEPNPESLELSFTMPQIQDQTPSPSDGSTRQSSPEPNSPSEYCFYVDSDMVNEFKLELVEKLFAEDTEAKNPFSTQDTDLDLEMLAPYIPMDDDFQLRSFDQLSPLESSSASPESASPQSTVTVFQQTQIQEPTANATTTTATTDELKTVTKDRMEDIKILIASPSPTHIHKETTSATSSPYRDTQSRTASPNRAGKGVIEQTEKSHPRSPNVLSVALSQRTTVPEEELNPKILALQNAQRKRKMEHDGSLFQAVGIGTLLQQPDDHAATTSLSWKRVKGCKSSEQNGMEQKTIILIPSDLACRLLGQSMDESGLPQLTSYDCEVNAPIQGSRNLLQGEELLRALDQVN
In short: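 Fluorescence intensity of capillary-separated, 6-FAM-labelled reporter amplicons gives mRNA induction in HepG2 cells carrying transfected cis-promoter reporter units; cells exposed 24 h, responses fitted up or down from DMSO.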

[17] = molecular target: Heat shock factor protein 1 (Homo sapiens) (UniProt Q00613); test: ATG_HSE_CIS: Attagene CIS-FACTORIAL HepG2 Assay for human Heat Shock Transcription Factor 1 (HSE) (AID 2282953); conditions: HepG2 HSE cis-reporter, Attagene RNA transcription; actives raise or lower the signal
Sequence of Heat shock factor protein 1 (Homo sapiens) (Q00613 whole entry, looked up, the tested form may be a part): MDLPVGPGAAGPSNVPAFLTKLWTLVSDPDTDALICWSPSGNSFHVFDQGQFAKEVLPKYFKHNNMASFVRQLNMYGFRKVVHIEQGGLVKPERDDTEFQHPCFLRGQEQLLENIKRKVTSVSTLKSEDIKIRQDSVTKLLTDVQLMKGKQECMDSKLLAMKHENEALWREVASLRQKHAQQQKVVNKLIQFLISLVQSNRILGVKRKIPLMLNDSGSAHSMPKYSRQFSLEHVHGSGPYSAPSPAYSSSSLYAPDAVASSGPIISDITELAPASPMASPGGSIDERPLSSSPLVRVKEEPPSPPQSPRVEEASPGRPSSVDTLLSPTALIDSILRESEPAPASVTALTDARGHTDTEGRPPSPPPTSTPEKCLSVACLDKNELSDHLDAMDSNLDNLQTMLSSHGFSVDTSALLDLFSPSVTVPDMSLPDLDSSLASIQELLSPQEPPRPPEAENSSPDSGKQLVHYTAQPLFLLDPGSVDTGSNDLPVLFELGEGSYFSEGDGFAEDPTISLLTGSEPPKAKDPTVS
In short: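 Cells were transfected with cis-element-driven reporter constructs, dosed for 24 h, then total RNA was reverse-transcribed and reporter cDNA amplified, FAM-labelled and digested with HpaI. Fragments were resolved by capillary electrophoresis; gain or loss was fitted against DMSO.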

[18] = ATG_MRE_CIS: Attagene CIS-FACTORIAL HepG2 Assay for human Metal Responsive Element (MRE) (AID 2282954); conditions: HepG2 MRE cis-reporter transcription, Attagene multiplex; actives raise or lower the signal
In short: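 Cells were transfected with cis-promoter reporter transcription units, then dosed for 24 h. RNA was reverse-transcribed, amplified, fluorescently labelled and resolved by capillary electrophoresis, and activity was fitted in both directions relative to DMSO.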

[19] = molecular target: Hepatocyte nuclear factor 6 (Homo sapiens) (UniProt Q9UBC0); test: ATG_HNF6_CIS: Attagene CIS-FACTORIAL HepG2 Assay for human Hepatocyte Nuclear Factor 6 (HNF6) (AID 2282952); conditions: HepG2 Attagene cis-factorial HNF6 reporter transcription; actives raise or lower the signal
Sequence of Hepatocyte nuclear factor 6 (Homo sapiens) (Q9UBC0 whole entry, looked up, the tested form may be a part): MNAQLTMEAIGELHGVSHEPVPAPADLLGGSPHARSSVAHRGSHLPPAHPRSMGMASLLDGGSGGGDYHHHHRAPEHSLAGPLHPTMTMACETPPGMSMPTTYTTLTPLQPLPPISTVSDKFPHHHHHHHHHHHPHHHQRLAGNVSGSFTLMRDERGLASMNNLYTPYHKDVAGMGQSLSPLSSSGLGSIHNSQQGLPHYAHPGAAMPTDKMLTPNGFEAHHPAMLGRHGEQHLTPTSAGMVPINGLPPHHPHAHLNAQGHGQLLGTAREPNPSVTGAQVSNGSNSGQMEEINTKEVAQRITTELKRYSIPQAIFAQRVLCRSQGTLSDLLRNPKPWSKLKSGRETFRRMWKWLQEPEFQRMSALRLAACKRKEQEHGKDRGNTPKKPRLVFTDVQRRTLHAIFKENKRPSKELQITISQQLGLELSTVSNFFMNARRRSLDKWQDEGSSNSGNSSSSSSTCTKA
In short: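 Using cis-element reporters in HepG2 liver cells, the assay tracks endogenous factor-driven transcription 24 h post-dosing. Signal comes from 6-FAM-labelled, HpaI-digested RT-PCR fragments, with gain or loss scored against DMSO.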

Measured: AC50

CN(C(=O)C(F)(F)C(F)(F)C(F)(F)F)[Si](C)(C)C
not listed: [19]
inactive: all other assays above

COC(=O)c1ccc(C=O)cc1
not listed: [15]
inactive: all other assays above

NCC(F)(F)C(F)(F)C(F)(F)C(F)(F)C(F)(F)C(F)(F)C(F)(F)C(F)(F)F
not listed: [15] | [16] | [19]
inactive: all other assays above

O=S(=O)(O)c1ccc(Cl)cc1
not listed: [7]
inactive: all other assays above

CC(O)C#CC(C)O (stereo not given)
inactive: [1] | [3] | [5] | [6] | [12] | [14] | [15]
active: [2] 185 µM | [4] 82.9 µM | [7] 131 µM | [8] 63 µM | [9] 69.2 µM | [10] 142 µM | [11] 67.7 µM | [13] 99.5 µM | [17] 78.2 µM | [18] 57.2 µM

FC(F)(F)C(F)(F)C(F)(F)C(F)(F)C(F)(F)C(F)(F)C(F)(F)CCI
not listed: [15]
inactive: all other assays above

CCc1ccc(C)nc1
not listed: [19]
inactive: all other assays above

Cc1ccc(O)c(-n2nc3ccccc3n2)c1
active: [6] 10.4 µM
not listed: [16] | [19]
inactive: all other assays above
